In all, about 33,000 sequences were measured (“E-score (-0.5 to 0.5)”: median about -0.012, highest 2% from about 0.29 on). The full list was thinned out, with the highest values kept by preference.
Molecular target: T1, Ybr033w (UniProt P38073)
T1 sequence: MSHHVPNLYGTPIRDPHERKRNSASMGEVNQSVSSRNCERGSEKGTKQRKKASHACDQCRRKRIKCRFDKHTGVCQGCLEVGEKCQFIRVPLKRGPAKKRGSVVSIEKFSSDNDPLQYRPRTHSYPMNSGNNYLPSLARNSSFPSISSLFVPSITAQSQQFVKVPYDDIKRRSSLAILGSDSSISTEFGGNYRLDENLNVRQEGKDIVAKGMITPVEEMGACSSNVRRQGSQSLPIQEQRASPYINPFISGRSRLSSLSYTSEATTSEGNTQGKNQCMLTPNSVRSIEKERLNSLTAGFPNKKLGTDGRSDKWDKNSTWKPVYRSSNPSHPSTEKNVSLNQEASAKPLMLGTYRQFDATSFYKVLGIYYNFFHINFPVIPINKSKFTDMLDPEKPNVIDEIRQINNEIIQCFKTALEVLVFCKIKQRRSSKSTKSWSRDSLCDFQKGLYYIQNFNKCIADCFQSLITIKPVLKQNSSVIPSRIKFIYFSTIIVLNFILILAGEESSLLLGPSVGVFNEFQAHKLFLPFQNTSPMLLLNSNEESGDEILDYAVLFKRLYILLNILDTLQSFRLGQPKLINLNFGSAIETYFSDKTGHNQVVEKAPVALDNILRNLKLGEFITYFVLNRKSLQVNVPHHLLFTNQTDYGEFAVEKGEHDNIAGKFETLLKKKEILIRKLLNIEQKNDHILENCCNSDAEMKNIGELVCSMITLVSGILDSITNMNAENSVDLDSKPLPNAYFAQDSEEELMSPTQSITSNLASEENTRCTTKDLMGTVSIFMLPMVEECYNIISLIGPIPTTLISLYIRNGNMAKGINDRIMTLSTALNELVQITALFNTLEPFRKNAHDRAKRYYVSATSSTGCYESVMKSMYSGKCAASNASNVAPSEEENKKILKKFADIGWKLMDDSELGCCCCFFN
Assay: PBM E-score (8-mer binding enrichment) (E-score (-0.5 to 0.5)); higher = stronger / more preferred TF binding
Details: protein concentration: 200 nM; construct: GST-full length
Protocol: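 Universal 'all 10-mer' protein binding microarrays (Agilent AMADID 015681) probed with GST-tagged S. cerevisiae TFs (full-length or DBD) made by in vitro transcription/translation (PURExpress), about 100-200 nM. Bound TF was detected with fluorescent anti-GST. Each ungapped 8-mer (which stands for itself and its reverse complement) is scored by the PBM enrichment score (E-score), a modified Wilcoxon-Mann-Whitney statistic from -0.5 to +0.5, computed with the Universal PBM Analysis Suite. Scale: above 0.35 generally sequence-specific binding.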

Row | Sequence | PBM E-score
1 | AAAAACAA | 0.321
2 | AGAACTAT | 0.275
3 | CCTGCACG | -0.159
4 | AGGAAATC | -0.0432
5 | ACGCGACC | -0.208
6 | ACGGAAAT | 0.313
7 | CATTTTAG | 0.234
8 | ATTCCACA | 0.335
9 | AGCTCTTC | 0.0781
10 | CATATTTC | 0.213
11 | ACGGCTTG | -0.0473
12 | ATTTTCAG | 0.148
13 | AATGTAAG | 0.288
14 | ATATCTTA | 0.281
15 | ATAATAAC | 0.159
16 | AAACTGCA | 0.146
17 | TAGACGCA | -0.0494
18 | AAATTATA | 0.215
19 | GCGGATAA | 0.416
20 | AAGAATAG | 0.204
21 | AATCTTCG | 0.0477
22 | CGGTTGGA | 0.0125
23 | ATTACAAG | 0.18
24 | AACTACCC | 0.0868
25 | GTTAATCA | 0.277

Row | Sequence | PBM E-score
26 | CTTTTCGC | 0.241
27 | CCACCGGA | 0.172
28 | GTACAAAC | 0.0352
29 | AAATAACA | 0.11
30 | TAACAATA | 0.273
31 | ATTCCGAA | 0.32
32 | ACATGTTC | 0.0642
33 | CAGTTAAA | 0.192
34 | ACAAAAAT | 0.308
35 | CAATAAGC | 0.0395
36 | ATTACAAT | 0.0893
37 | ATACGGTA | 0.125
38 | CTTGATCC | 0.0221
39 | AGGAACAG | -0.0964
40 | ATTATTTC | 0.332
41 | ATATCCAT | 0.196
42 | CAATATCA | 0.171
43 | CCAATCAA | 0.075
44 | CAGGAACC | -0.122
45 | AACAATAT | 0.375
46 | AAGTTTAT | 0.333
47 | AGGTAGAC | -0.212
48 | CAATGATC | 0.0568
49 | AAAAGTAA | 0.314
50 | AATGATTA | 0.251

Row | Sequence | PBM E-score
51 | GGATAGTA | 0.206
52 | CATTCCGA | 0.15
53 | CCGGAAAA | 0.44
54 | ACGCATTG | -0.0453
55 | ACAATCTC | 0.0789
56 | CAGGGTAC | -0.158
57 | ATTAATGA | 0.354
58 | ACTTACTC | 0.0333
59 | ACCAGCAT | 0.0255
60 | CACTAGTA | 0.0533
61 | GTATATTA | 0.257
62 | GCGGGACA | -0.243
63 | ATGTTCCC | 0.199
64 | AGTGGTCG | -0.159
65 | AGATGCAG | 0.0243
66 | TGGAAAAA | 0.458
67 | CATAATTC | -0.00123
68 | AACAACTA | 0.147
69 | GATTCCGA | 0.129
70 | AGCAAGCC | -0.126
71 | TGGGATAA | 0.123
72 | AATGATGT | 0.17
73 | ATTCTCCC | 0.14
74 | TGTTAAAA | 0.226
75 | ATTCCCCA | -0.0626

Row | Sequence | PBM E-score
76 | TGTATACA | 0.341
77 | TAGACAGA | 0.157
78 | AATCTTAC | 0.137
79 | GAAATACA | 0.14
80 | TCACGCCA | -0.081
81 | ATTGGTCG | -0.0127
82 | ACAGCTGC | -0.0919
83 | CCCTTTGC | -0.134
84 | CTATTAAC | 0.268
85 | CGGAATTA | 0.407
86 | CATACTGA | 0.212
87 | AGAGTAGG | 0.0322
88 | ATAATTTC | 0.314
89 | AATATACT | 0.279
90 | AAATACTT | 0.34
91 | TAAACTGA | 0.136
92 | TACAATCA | 0.171
93 | CCGTCGCC | -0.247
94 | CCAAAGAG | -0.0366
95 | AATGCGAT | -0.0207
96 | GGTATACA | 0.00479
97 | TAATAGAA | 0.198
98 | TAAGGTCA | 0.028
99 | CACCGACG | -0.0189
100 | ATTGAAAG | 0.111

Row | Sequence | PBM E-score
101 | AGCTGGCC | -0.179
102 | CCGCGCAC | -0.0688
103 | CATCCTGC | -0.163
104 | TGACCACA | 0.0413
105 | CGTCCACG | -0.133
106 | AATTGTTA | 0.314
107 | ATTAAGTA | 0.365
108 | GATTTTCC | 0.416
109 | CAACCACA | 0.0032
110 | CTGGATTA | 0.309
111 | GTCCAGAC | -0.308
112 | AAGGGGAT | -0.0478
113 | ATTGAAAT | 0.296
114 | CGATAAAC | -0.148
115 | CGAGAGAC | -0.188
116 | ATAACAAG | 0.191
117 | ATGGAATC | 0.198
118 | AATGATAG | 0.215
119 | ACTTTTAC | 0.327
120 | GGGATAGA | -0.196
121 | CCGAATAG | 0.0196
122 | AATAAAAG | 0.0821
123 | CATTGTTA | -0.015
124 | TGGAACCA | 0.0554
125 | GATTAAGC | 0.104

Row | Sequence | PBM E-score
126 | CAATAATG | 0.137
127 | ATACGCCG | -0.149
128 | GCATGATA | 0.109
129 | GTGATTAA | 0.291
130 | GAAATCTA | 0.116
131 | AGTTTTCC | 0.216
132 | GATCTCCA | -0.0356
133 | ATCGTTTA | 0.307
134 | GCTTTCCC | -0.253
135 | AGTCACAT | 0.0586
136 | CATCCGCA | 0.156
137 | AAGTTGAG | 0.0874
138 | AAGCAAGG | -0.0139
139 | CCGGAATC | -0.0781
140 | ATTTATCG | 0.0834
141 | CGTTAAAA | -0.0301
142 | GAGATTAA | 0.182
143 | CACCTCTC | -0.283
144 | AATCTCAA | 0.0508
145 | ATAAAAAG | 0.316
146 | GAAGCTGA | 0.135
147 | AATCCAGA | 0.295
148 | CGATTATC | 0.07
149 | AATGAAAT | 0.282
150 | CAAAGACA | 0.0541

Row | Sequence | PBM E-score
151 | GATTTCAA | 0.174
152 | AATACTTC | 0.21
153 | ATTGTTTA | 0.296
154 | GCTACAAC | 0.0399
155 | CTCGCAAC | -0.052
156 | CGCGAGTC | -0.0881
157 | TTCTAGAA | 0.102
158 | AACAATCT | 0.168
159 | AGTTGCGG | 0.0698
160 | ATTTCCTA | 0.101
161 | AAGAAATT | 0.281
162 | GATAATGC | 0.115
163 | TTCAAAAA | 0.239
164 | AATTTTAC | 0.282
165 | AGTAGCAA | 0.152
166 | GATAAAAA | 0.278
167 | ACGACGTA | 0.0878
168 | AAGATAAG | 0.0844
169 | GGGGAGGA | -0.205
170 | ATTACTTA | 0.35
171 | CACCTATA | 0.0106
172 | TAATCCGA | 0.326

Reference: the supplement of paper PMC3334620
